# Assay outcomes deposited in PubChem BioAssay by National Center for Advancing Translational Sciences (NCATS).
# FMDV antiviral: antivirals against foot and mouth disease virus; FMDV antiviral cell-based qHTS; Potency, µM (doses to about 57.9 µM), most hits filed as inhibitors; hit rate 1.2% among 410,000; AID 1159524; calls by dose curve; tested in HEK293T cells; further: read-out not given here; nearly all actives have a fitted effect of over 45% in size
# AmpC no deterg: blocks E. coli AmpC beta-lactamase in detergent-free assay; P00811; hit rate 0.52% among 330,000; AID 485341; AmpC nitrocefin hydrolysis, absorbance 480 nm, 0.0001% Triton; Potency, µM (doses to about 57.1 µM), most hits filed as inhibitors; further: nearly all actives have a fitted effect of over 20% in size
# Target sequence (P00811 whole entry, looked up): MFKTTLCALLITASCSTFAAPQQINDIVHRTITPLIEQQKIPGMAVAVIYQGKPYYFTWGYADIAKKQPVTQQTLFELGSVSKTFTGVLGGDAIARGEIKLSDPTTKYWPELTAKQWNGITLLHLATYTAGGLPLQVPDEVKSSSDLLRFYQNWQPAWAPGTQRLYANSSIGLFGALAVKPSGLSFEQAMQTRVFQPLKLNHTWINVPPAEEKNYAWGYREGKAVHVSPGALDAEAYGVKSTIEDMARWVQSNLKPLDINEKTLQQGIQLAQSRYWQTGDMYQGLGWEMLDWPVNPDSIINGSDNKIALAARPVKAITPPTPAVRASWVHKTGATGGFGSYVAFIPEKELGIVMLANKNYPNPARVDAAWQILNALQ
#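 AmpC (5.3 nM in the dispensed reagent) in 20 mM phosphate pH 7.0 with 0.01% (detergent screen) or 0.0001% Triton X-100 was preincubated with compounds for 15 min at room temperature. Nitrocefin was then added from an 800 uM solution, and hydrolysis was followed at 480 nm.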
# HCV inhibitor: HCV inhibition | Huh7.5.1 HCVcc-Cre infection, luciferase reporter, 44 h | Potency, µM (doses to about 41.8 µM), most hits filed as inhibitors | hit rate 3.4% among 340,000
#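 Infectious HCV cell culture screen: compound-treated cells (1,000/well, pre-plated 4 h) are infected with HCVcc-Cre at roughly 0.5 moi and grown 44 h. Infection is quantified by luciferase signal after 15 min substrate incubation at room temperature.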
# HCMV antiviral: blocks human cytomegalovirus replication; HFF cells, HCMV-luciferase reporter, 72 h; active compounds read low; activity change, negative = inhibition, % at 57.5 µM; hit rate 4.5% among 410,000; AID 1259415; in the data active means activity change below about -60%; inconclusive means no clear call, values can overlap the other calls; inactive means above about -39%
#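 After 16 h attachment at 37C, HFF cells received test compound and HCMV-luciferase (1 PFU/cell); reporter luminescence read 72 h later, data normalized against buffer-only and known inhibitor Salinomycin.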
# AmpC detergent: inhibitors of E. coli AmpC beta-lactamase with detergent; P00811; AmpC hydrolysis of nitrocefin, absorbance 480 nm, 0.01% Triton; AID 485294; hit rate 0.041% among 370,000; Potency, µM (series often up to 114 µM), usual class: inhibitors; further: nearly all actives have a fitted effect of over 25% in size
#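 AmpC (5.3 nM in the dispensed reagent) in 20 mM phosphate pH 7.0 with 0.01% (detergent screen) or 0.0001% Triton X-100 was preincubated with compounds for 15 min at room temperature. Nitrocefin was then added from an 800 uM solution, and hydrolysis was followed at 480 nm.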
# A number is an active result; 0 = inactive; ? = inconclusive; - = no result shown; + = active, no number; [ ] = dose if it differs, or a comment. Shown are actives, neighbours in structure and some others; about 7.3% of the full set was active somewhere. Unless noted, the call rests on the fitted dose curve; in most records, active means well fitted curve in the direction sought with a large enough effect; inconclusive means small, poorly fitted or top-dose-only effect, or another doubt; inactive means no such curve, though single readings can be large; an effect the other way counts as inactive or inconclusive.
SMILES,FMDV antiviral,AmpC no deterg,HCV inhibitor,HCMV antiviral,AmpC detergent
O=C(/C=C/c1cn(-c2ccccc2)nc1-c1cccnc1)N1CCCCC1,?,0[11.4 µM],?,-60,0
Cc1ccc(CNC(=O)c2cc3sccc3n2Cc2ccc(Cl)cc2)cc1,0,-,-,-,0
N#Cc1ccc(C(=O)N2CCC3CC2c2cc(-c4ccc(F)cc4)ccc23)cc1 (stereo not drawn),0,-,35µM,0,-
CC(C)CC1=C/C(=C/c2ccc(-c3ccccc3)o2)C(=O)O1,0,32µM,0,0,?
OC(COCc1ccccc1)CN1CCCCC1 (stereo not drawn),0,0,0,0,0
COC(=O)c1c(C)oc2ccc(N(C(=O)c3ccncc3)S(=O)(=O)c3c(C)cc(C)cc3C)cc12,?,-,-,?,0
CN=C1S/C(=C\c2ccc(SC)cc2)C(=O)N1C,0,0,?,0,0
O=C(COC(=O)COc1ccccc1[N+](=O)[O-])NC1CCCC1,0,0,0,0,0
N#Cc1ccccc1S(=O)(=O)N1CCN(C(=O)Cc2coc3cc(O)ccc23)CC1,0,0,?,0,0
Cn1cnnc1Sc1ccc(CN2CCOc3ccc(C4=Cc5ccccc5CC4)cc3C2)o1,0,-,-,-,-
COc1ccc(-c2oc3cc(O)c(OC)c(O)c3c(=O)c2OC)cc1O,0,-,0,-62,-
CCOC(=O)c1c(C)n(-c2ccccc2)c2ccc(OCCN(C)C)cc12,0,0,16µM,0,0
CCCCC(=O)Nc1ccc(C2C(=O)c3ccccc3C2=O)cc1,?,-,10µM,0,-
C[C@H](O)[C@@H]1C(=O)N2CCc3c([nH]c4cccc(-c5ccccc5)c34)[C@@H]2C[C@@H]1N(C)CC1CCCCC1,-,-,-,0,-
CCCN1CCN(CCNC(=O)Nc2cc(OC)cc(OC)c2)CC1,0,-,-,0,0
COc1ccccc1NC(=O)COC(=O)c1ccccc1OCC(=O)Nc1ccc(SC(F)F)cc1,0,0,0,0,0
C[C@@H](C(=O)Nc1ccc2c(c1)OCCO2)n1c(=O)[nH]c2ccccc2c1=O,?,0,0,-70,0
Cc1ccc(NC(=O)CN(C)CC(=O)N(CC(C)C)c2c(N)n(CC(C)C)c(=O)[nH]c2=O)c(C)c1,0,0,0,0,0
O=C(/C(=C/c1ccccc1)n1cncn1)c1ccc(Cl)cc1Cl,0,0,0,0,0
CCc1ccc(NC(=O)c2nnn(Cc3cccc(C(F)(F)F)c3)c2N)cc1,0,-,-,0,0
COCC(C)NCc1cc2ccc(OC)cc2nc1N1CCN(c2ccc(F)cc2)CC1 (stereo not drawn),0,-,-,-,-
Cc1ccc2c(c1)N(CC(=O)Nc1ccccc1C(F)(F)F)C(=O)c1cccnc1O2,0,-,-,0,?
CN1CCc2c(C#N)c(N3CCCCC3)nc(NCc3ccccc3)c2C1,0,0,?,0,0
Cc1ccc(C)c(C(=O)COC(=O)c2cc([N+](=O)[O-])ccc2N2CCOCC2)c1,0,0,?,0,?
CCOC(=O)c1sc2nc(C)nc(Nc3ccc(OC)cc3)c2c1C,0,0,0,-67,0
SMILES,FMDV antiviral,AmpC no deterg,HCV inhibitor,HCMV antiviral,AmpC detergent
O=c1cc(CSc2ccc(Cl)cc2)nc(-c2ccccn2)[nH]1,?,0,?,-61,0
O=C(CCCN1C(=O)/C(=C/c2ccc(F)cc2)SC1=S)NC1CCS(=O)(=O)C1 (stereo not drawn),0,0,0,-72,0
O=C(CN1C(=O)NC2(CCCC2)C1=O)Nc1cc(C(F)(F)F)ccc1N1CCCCC1,0,35.5µM,0[8.37 µM],0,?
CC(=O)NCCC(=O)Nc1sc2c(c1-c1nc3ccccc3[nH]1)CCCC2,0,0,11.2µM,0,0
COc1cc(Cl)c(NS(=O)(=O)c2cc(-c3cc(C)no3)ccc2OC)c(OC)c1,0,-,-,0,0
COC(=O)C(c1ccccc1)(c1cn(C)c2ccc(OC)cc12)C(Nc1ccccc1)c1ccccc1 (stereo not drawn),-,-,-,0,-
COc1ccc(C(C)=O)cc1COC(=O)c1cnc(Cl)c(Cl)c1,?,0,11.2µM,0,0
COc1ccccc1N1CCN(C(=O)c2ccc3c(c2)N(Cc2ccccc2)C(=O)c2ccccc2S3(=O)=O)CC1,0,-,-,0,0
CCc1nc(N2CCN(S(=O)(=O)c3ccc(Br)cc3)CC2)c2c(C)c(C)sc2n1,-,-,12.6µM,0,-
Cc1ncc2c(c1CNC(=O)c1ccc3c(c1)OCO3)CCN(C(=O)/C=C/c1ccccc1Cl)C2,0,-,-,-,-
COC(=O)Cn1cc(/C=N/NC(=O)COc2cccc3cccnc23)c2ccccc21,0,0,0,-69.5,0
O=C(CCCCn1c(=O)[nH]c2ccsc2c1=O)N1CCN(c2cccc(C(F)(F)F)c2)CC1,40µM,-,-,?,0
CCOC(=O)c1c(C)[nH]c(C)c1C(=O)COC(=O)[C@@H](NC(=O)c1ccco1)C(C)C,0,0,0,0,-
O=C(CCl)Nc1cccc(Oc2ccccc2)c1,13µM,0,?,-97,0
CCOC(=O)COc1ccc(/C=C(\C#N)c2nc3ccc(C)cc3[nH]2)cc1OC,0,-,-,-104.7,0
CCCCOCC1CN(Cc2ccccc2OC)S(=O)(=O)c2cc(Cl)ccc2O1 (stereo not drawn),-,-,-,0,-
Cc1ccc(-n2c(C)c([N+](=O)[O-])c3ccc(O)c(CN(C)C)c32)cc1,?,0,?,-93,0
Cc1ccc(C(=O)N/N=C(/CC(=O)c2cccs2)C(F)(F)F)cc1,0,0,0,-86,0
CCCCCn1c(SCc2ccncc2)nc2cc(C(=O)NCc3ccco3)ccc2c1=O,?,0,14.1µM,0,0
Cc1ccc2ccc(C(Nc3ccccn3)c3ccccc3)c(O)c2n1 (stereo not drawn),0,0,?,0,?
O=C(N/N=C/c1cccc(C(F)(F)F)c1)c1cc2c(s1)-c1ccccc1CC2,0,0.16µM,0,0,0
COc1cc(F)ccc1-c1csc(C(NC(C)=O)c2cccc(F)c2)n1 (stereo not drawn),0,-,-,0,-
S=C(NCCc1ccccc1)Nc1ccc(Br)cn1,0,0[2.29 µM],0,-102.4,0
O=C(COC(=O)c1ccccc1C(=O)c1ccc(Cl)c([N+](=O)[O-])c1)NC1CC1,20µM,0,11µM,-99,0
CCOC(=O)/C=C/C(=O)Nc1cc(S(=O)(=O)Nc2ccc(OC)cc2)ccc1N1CCOCC1,32µM,0,?,0,0
